Screens deposited in PubChem by National Center for Advancing Translational Sciences (NCATS).
Sampled rows, rich in hits. Any-hit rate of the full collection: about 1.5%.
BRCA1 expr act – qHTS Assay to Identify Small Molecule Activators of BRCA1 Expression; MCF7-BRCA1-FFLuc reporter, luminescence, 48 h; response scale: scaled: vehicle 0%, 10 µM genistein 100%; Potency, µM (doses to about 46.1 µM), most hits filed as activators; hit rate 1.1% among 380,000; AID 624202, 2012; note: nearly all actives have a fitted effect of over 80% in size
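Luminescence from a BRCA1-driven firefly luciferase in MCF7 cells was read after 48 h compound exposure at 37 C. Data normalized against DMSO and a 10microM genistein activation control, then curve-fitted across the titration.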
gsp antagonist – qHTS for Antagonists of gsp, the Etiologic Mutation Responsible for Fibrous Dysplasia/McCune-Albright Syndrome: qHTS; gsp-mutant cells, cAMP HTRF, 30 min; Potency, µM (titrated, usually from 76.9 µM), actives largely listed as inhibitors; hit rate 0.4% among 340,000; AID 624288, 2012; calls by dose curve; cell line not stated here;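 note: intracellular cAMP measured with PDE inhibitor Ro 20-1724 present during compound exposure; nearly all actives have a fitted effect of over 65% in size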
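HTRF cAMP read-out (cAMP-d2 plus anti-cAMP antibody-K in lysis buffer, 30 min RT). Before lysis, cells are exposed to compounds with […] for 30 min at 37C in DPBS containing Ca/Mg, BSA and Tween 20.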
mIDH1 inhibitor – qHTS for Inhibitors of mutant isocitrate dehydrogenase 1 (IDH1): qHTS | Isocitrate dehydrogenase [NADP] cytoplasmic (Homo sapiens), O75874 | IDH1-R132H enzyme, NADPH consumption, diaphorase/resazurin fluorescence | Potency, µM (series often up to 76.6 µM), most hits filed as inhibitors | hit rate 0.093% among 390,000 | AID 602179, 2012; note: nearly all actives have a fitted effect of over 65% in size
Target sequence (O75874 whole entry R132H, stated change not applied): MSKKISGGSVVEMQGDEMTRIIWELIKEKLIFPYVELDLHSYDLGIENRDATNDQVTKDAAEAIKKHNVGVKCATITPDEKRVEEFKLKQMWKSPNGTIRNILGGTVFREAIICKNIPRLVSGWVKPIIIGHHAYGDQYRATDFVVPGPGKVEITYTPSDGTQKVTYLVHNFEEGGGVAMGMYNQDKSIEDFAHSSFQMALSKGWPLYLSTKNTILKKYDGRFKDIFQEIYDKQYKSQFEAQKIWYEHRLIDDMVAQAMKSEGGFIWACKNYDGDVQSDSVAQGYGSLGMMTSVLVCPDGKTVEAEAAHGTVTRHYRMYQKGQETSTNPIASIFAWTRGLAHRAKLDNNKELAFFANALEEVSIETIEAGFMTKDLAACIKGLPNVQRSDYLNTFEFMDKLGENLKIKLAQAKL
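IDH1-R132H (0.5 ug/mL dispensed) in pH 7.5 Tris buffer was preincubated 30 min with compound, then given a substrate mix of 0.016 mM NADPH and 2 mM alpha-KG for 80 min at room temperature; remaining NADPH was read by diaphorase/resazurin fluorescence.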
gsp agonist – qHTS for Agonist of gsp, the Etiologic Mutation Responsible for Fibrous Dysplasia/McCune-Albright Syndrome: qHTS | gsp mutant cells, cAMP HTRF, 30 min | Potency, µM (doses to about 76.9 µM), usual class: activators | hit rate 0.13% among 340,000; active = well fitted activation curve with a large enough effect; inconclusive = small, poorly fitted or top-dose-only effect, or another doubt; inactive = no such curve, though single readings can be large or run the other way; cell line not stated here;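 note: phosphodiesterase inhibitor Ro 20-1724 added with compounds to block cAMP breakdown; nearly all actives have a fitted effect of over 60% in size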
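Cells in DMEM/10% FBS with G418 were pretreated with compounds in DMSO plus […] (300 uM stock) for 30 min at 37C. cAMP was measured by HTRF (cAMP-d2 plus anti-cAMP antibody-K) after 30 min at room temperature.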
IL2 activator – qHTS of IL-2 Activators. IL-2 activation reporter assay, cell-based qHTS; stimulated with anti-CD3/CD4/CD28 beads; in transgenic mouse T cells. activation, % (series mostly up to about 46 µM). hit rate 0.065% among 360,000. AID 652025, 2013; in the data active = activation above about 50%; inconclusive = mostly about 30% to 49%
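EGFP and DsRed fluorescence is measured by plate cytometry in unstimulated transgenic mouse T cells exposed to compound for 60 minutes, then stimulated 18 hours at 37 degrees C with anti-CD3/anti-CD4 beads plus anti-CD28.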
Numbers stand for hits; i = inactive; ? = inconclusive; nt = no result given; [ ] = dose if it differs, or a comment. Unless noted, calls come from the whole dose curve; as a rule, active = well fitted curve in the direction sought with a large enough effect; inconclusive = small, poorly fitted or top-dose-only effect, or another doubt; inactive = no such curve, though single readings can be large; an effect the other way counts as inactive or inconclusive.

SMILES	BRCA1 expr act	gsp antagonist	mIDH1 inhibitor	gsp agonist	IL2 activator
Cc1ccc(NC(=O)CC(=O)c2ccccc2)cc1C	6.3µM	i	i	i[15.4 µM]	i
CN1/C(=C\C=N\O)C(C)(C)c2ccccc21	i	i	i	i	i
CCc1ccc(N(C(=O)c2ccco2)C(C(=O)NC2CCCC2)c2ccncc2)cc1 (configuration not stated)	i	i	i	i[15.4 µM]	i
CCOC(=O)C1CCN(C(=O)Cn2c(=O)cc(C)c3c(C)nn(C)c32)CC1	nt	nt	i	nt	nt
O=C(Nc1cc(S(=O)(=O)N2CCOCC2)ccc1O)c1ccc2c(c1)S(=O)(=O)c1ccccc1C2=O	i	i	i	i[15.4 µM]	i
O=C(CNc1ccccc1C(=O)O)c1ccccc1	i	i	i	i[15.4 µM]	i
c1ccc(SCc2nc(-c3ccccn3)no2)cc1	7.1µM	i	i	i	i
CCOC(=O)c1ccc(N2CCN(c3ccccc3OC)CC2)c(NC(=O)Nc2ccc(CC)cc2)c1	nt	nt	i	nt	nt
O=C(CSc1nnc2ccccn12)N1CCc2ccccc21	2.8µM	i	i	i[15.4 µM]	i
COC(=O)c1[nH]c2cc(OC)c(OC)cc2c1/C=N/Nc1ccccc1	i	i	i	i	531.6
CCOC(=O)C/C(C)=N\Nc1nc(-c2ccccc2)cs1	i	8.9µM	i	i[15.4 µM]	i
O=C(Nc1nnc(C2CCCC2)s1)C1CCC1	11µM	i	i	i	i
O=C(c1ccccc1Br)N1CCCC(c2nc(-c3cccs3)no2)C1 (configuration not stated)	i	?	i	i	i
Cc1nn(-c2ccc(F)cc2)c(Cl)c1/C=C(\CC(=O)O)c1nc2ccccc2s1	i	40µM	i	i	i
CCOC(=O)c1cc(-c2ccccc2)sc1NC(=O)c1ccc(OC)cc1	i	i	i	i	i
COc1cc(N=Nc2ccccc2C(=O)O)ccc1O	i	i	i	i	i
CS(=O)(=O)N1CCc2cc(C(=O)OCC(=O)c3ccccc3)ccc21	10µM	i	i	i	i
COc1ccc(C(=O)NC2CCCCCC2)cc1S(=O)(=O)N1CCCC1	i	11µM	i	i[15.4 µM]	i
O=c1oc2cc(O)ccc2c2ccccc12	i	i	i	8.9µM	i
CCNc1nc(-c2ccc(Cl)cc2)cs1	2.8µM	i	i	i	i
CC[n+]1ccc(/C=C/c2c[nH]c3ccccc23)cc1	i	?	i	i	211.4
COc1ccc(C(CNC(=O)c2ccc(-c3nc4ccccc4s3)o2)N2CCCC2)cc1 (configuration not stated)	i	i	i	i	i
CC(=O)NCCc1nc2cc(NC(=O)c3ccc([N+](=O)[O-])cc3)ccc2n1C	6.3µM	i	i	i[15.4 µM]	i
Cc1cc(C)c(C#N)c(SCC(=O)Nc2ccc(S(=O)(=O)Nc3onc(C)c3C)cc2)n1	i	i	i	17.8µM	i
CCOC(=O)c1cc(-c2ccccc2)sc1N	?	i	i	i[15.4 µM]	i
SMILES	BRCA1 expr act	gsp antagonist	mIDH1 inhibitor	gsp agonist	IL2 activator
CCN(CC)S(=O)(=O)c1ccc(C(=O)Nc2ccc(Cc3ccncc3)cc2)cc1	i	50µM	i	i	i
O=C(NNC(=O)c1ccccc1Cl)c1cccs1	?	i	i	i	i
CC(=O)NCCNC(=O)c1ccc(CSc2ccc(Cl)cc2)cc1	11µM	i	i	i	i
COc1ccc2oc(C)c(C(=O)c3ccc([N+](=O)[O-])cc3)c2c1	i	i	i	i	i
CC(=O)c1ccc(OCc2cc(C(=O)N3CC[C@@H]4CCCC[C@H]4C3)no2)cc1	3.2µM	i	i	i	i
Cc1ccc(NC(=S)N2CCCC2)cc1	?	i	i	i	i
CCOc1ccc(-c2cn(-c3ccc(OC)cc3)c(SCC(=O)Nc3ccccc3Cl)n2)cc1	nt	nt	i	nt	nt
Cc1nc2ccccc2c2c1CC(C)S2 (configuration not stated)	i	i	i	8.9µM	i
CCOc1cc(CNC(=O)c2ccc(C)c(NC(=O)c3nsc4ccccc34)c2)ccc1OC	nt	nt	i	nt	nt
